Screening data deposited in PubChem by National Center for Advancing Translational Sciences (NCATS).
Shown are actives, neighbours in structure and some others; about 3.4% of the full set was active somewhere.
PLK1 PBD block: qHTS for Inhibitors of PLK1-PDB (polo-like kinase 1 - polo-box domain): Primary Screen; Plk1 PBD binding of FITC phosphopeptide, fluorescence polarization; Serine/threonine-protein kinase PLK1 (Homo sapiens), P53350; actives 2.8% (n = 360,000); AID 720504, 2013; Potency, µM, for inactives: max response, negative = inhibition, most hits filed as inhibitors; also: series mostly up to about 57 µM; % is scaled to controls: 0 for no effect and ±100 for the full control effect; nearly all actives have a fitted effect of over 65% in size
VDR inh: Inhibitors of the vitamin D receptor (VDR): qHTS. AID 504847, 2011. actives 0.93% (n = 400,000). Potency, µM, inactives show max response, negative = inhibition, actives largely listed as inhibitors. VDR-SRC2-3 peptide fluorescence polarization, 2 h; also: % is scaled to controls: 0 for no effect and ±100 for the full control effect
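Compounds are added to VDR with labelled SRC2-3 coactivator peptide and held 2 h at room temperature. Inhibition of the VDR–peptide interaction is then read as a change in fluorescence polarization.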
Mito fusion act: qHTS Assay for Small Molecule Inhibitors of Mitochondrial Division or Activators of Mitochondrial Fusion; S. cerevisiae fusion-defective mutant growth rescue, CellTiterGlo 48 h; Potency, µM (top dose mostly 46.1 µM), for the others: at the top dose growth rescue (activation), actives largely listed as activators; actives 0.23% (n = 320,000); AID 485298, 2010; also: % of control where 0% means no effect; nearly all actives have a fitted effect of over 45% in size
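Compounds are tested for their ability to restore growth of mitochondrial fusion-defective yeast strains at non-permissive 37C in YPEG medium over 48 hours. Viability is quantified by luciferase luminescence.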
GLS inh: qHTS for Inhibitors of Glutaminase (GLS). GLS enzymatic activity, qHTS titration. Potency, µM (series often up to 45.5 µM), for inactives: at the top dose activity change, negative = inhibition, hits mostly inhibitors. actives 0.21% (n = 410,000). Glutaminase kidney isoform, mitochondrial (Homo sapiens), O94925; also: % is scaled to controls: 0 for no effect and ±100 for the full control effect
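Compounds were pin-transferred onto hKGA, after which L-glutamine (1 mM solution) and a detection mix of glutamate oxidase, HRP and Amplex Red were added. Initial and 30 min RT fluorescence reads were collected.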
PKM2 activator: qHTS Assay for Activators of Human Muscle isoform 2 Pyruvate Kinase; Pyruvate kinase PKM (Homo sapiens), P14618; purified PKM2, Kinase-Glo ATP luminescence, activation; response scale: 0% is enzyme alone, no compound; Potency, µM (series often up to 57.5 µM), inactives show at the highest dose activation, most hits filed as activators; actives 0.34% (n = 260,000); AID 1631, 2009; also: % is scaled to controls: 0 for no effect and ±100 for the full control effect; nearly all actives have a fitted effect of over 55% in size
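Kinase-Glo luminescence reports ATP generated from ADP (0.1 mM) and PEP (0.5 mM) by purified hPK-M2 after 1 h at room temperature, pH 7.2 imidazole buffer; intermediate enzyme activity allows detecting inhibitors and activators.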
GCN5L2 inh: qHTS Assay for Inhibitors of GCN5L2; actives 0.21% (n = 390,000); GCN5L2 HAT assay, ThioGlo1 CoA-SH fluorescence; Potency, µM (series often up to 58.9 µM), for the others: at the highest dose activity change, negative = inhibition, actives largely listed as inhibitors; also: % is scaled to controls: 0 for no effect and ±100 for the full control effect
Target sequence (Q92830 whole entry, looked up): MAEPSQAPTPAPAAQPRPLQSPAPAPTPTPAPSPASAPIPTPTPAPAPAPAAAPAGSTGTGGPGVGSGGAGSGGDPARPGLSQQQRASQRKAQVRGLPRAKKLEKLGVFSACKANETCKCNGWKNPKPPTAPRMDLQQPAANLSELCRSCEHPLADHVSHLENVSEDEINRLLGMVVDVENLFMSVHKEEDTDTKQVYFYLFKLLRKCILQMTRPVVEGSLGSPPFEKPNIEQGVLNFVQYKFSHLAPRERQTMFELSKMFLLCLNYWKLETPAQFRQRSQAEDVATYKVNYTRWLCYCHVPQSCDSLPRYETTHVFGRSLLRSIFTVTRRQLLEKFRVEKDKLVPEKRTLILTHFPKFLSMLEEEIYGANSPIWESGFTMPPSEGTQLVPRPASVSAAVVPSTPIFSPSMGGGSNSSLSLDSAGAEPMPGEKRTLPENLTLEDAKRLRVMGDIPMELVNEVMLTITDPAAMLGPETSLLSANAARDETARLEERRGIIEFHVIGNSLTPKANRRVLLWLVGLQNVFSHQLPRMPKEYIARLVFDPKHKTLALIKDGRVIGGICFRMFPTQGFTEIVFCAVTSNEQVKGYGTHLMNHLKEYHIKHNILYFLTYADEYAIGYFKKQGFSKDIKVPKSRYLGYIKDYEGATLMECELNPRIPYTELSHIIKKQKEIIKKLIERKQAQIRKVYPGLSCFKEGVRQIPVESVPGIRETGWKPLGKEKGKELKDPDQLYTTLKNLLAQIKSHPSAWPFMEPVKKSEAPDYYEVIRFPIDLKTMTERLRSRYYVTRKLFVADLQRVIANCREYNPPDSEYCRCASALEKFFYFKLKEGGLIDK
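Preincubate 20nM GCN5L2 with compound 15 min, RT → add 50uM ThioGlo1 + 75uM H3(1-25) + 70uM acetyl-CoA → read fluorescence 0 and 20 min. Primary qHTS; fluorescent artifacts likely.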
Numbers without * were called inactive; ? = inconclusive; / = no result shown; [ ] = dose if it differs, or a comment. Calls follow the shape of the dose curve; as a rule, active = well fitted curve in the direction sought with a large enough effect; inconclusive = small, poorly fitted or top-dose-only effect, or another doubt; inactive = no such curve, though single readings can be large; an effect the other way counts as inactive or inconclusive. Potency is read from the fitted curve at half-maximal effect.

SMILES	PLK1 PBD block	VDR inh	Mito fusion act	GLS inh	PKM2 activator	GCN5L2 inh
Cc1ncc(CO)c(/C=N/NC(=S)Nc2cccc(Cl)c2)c1O	21.2µM*	79.4µM*	4.5%	-1.3%	0.2%	-3.3%
CC(C)n1ncc2c(C(=O)Nc3cccc(C#N)c3)cc(C3CC3)nc21	3.2%	22.5%	15.8µM*	-1.5%	/	-12.2%
COc1ccc(NC(=S)NNC(=O)COc2ccc(Cl)cc2Cl)cc1	-27.3%	-14.2%	27.0%	11.8%	-5.2%	49.0%
COc1ccc(-n2cnc3cc(NCc4cccs4)ccc32)cc1	26.7µM*	-10.0%	4.7%	28.3%	3.7%	-2.2%
Cc1cc(C(=O)Nc2ccncc2)c(C)o1	-12.6%	-9.6%	/	-5.3%	/	/
S=c1nc[nH]c2c1sc1nc(-c3ccccc3)c3c(c12)CCCC3	29.9µM*	2.3%	23.1%	4.0%	4.7%	50.6%
COc1cccc(CNS(=O)(=O)c2ccccc2Br)c1OC	18.9µM*	?	/	23.3%	/	/
COc1ccccc1S(=O)(=O)N1CCN(c2nc(-c3cccs3)nc3ccccc23)CC1	/	-22.2%	/	/	/	/
C=C1CC[C@H](O)C/C1=C/C=C1\CCC[C@]2(C)[C@H]1CC[C@H]2[C@@H](C)/C=C\[C@@H](C)C(C)C	/	-8.8%	/	/	/	-13.9%[21.4 µM]
COc1cc(NC(=O)CC2C(=O)N(c3cccc(C)c3)C(=O)N2Cc2ccco2)cc(OC)c1 (stereo not drawn)	/	6.9%	/	-13.1%	/	3.0%
O=C1OC(c2ccccc2)=N/C1=C\C=C\c1ccco1	-14.7%	-14.4%	0.7%	11.7%	14.4%	25.1µM*
O=C(O)c1cc(N/N=C/c2c[nH]c3ccccc23)ccc1Cl	?	?	5.5%	14.1µM*	0.7%	-8.3%
CCOc1cc(C(c2c(O)nc(SC)[nH]c2=O)c2c(O)nc(SC)[nH]c2=O)ccc1O	11.9µM*	?	/	?	/	/
COC1CC(N)C2OC(c3ccccc3)OCC2O1 (stereo not drawn)	-2.7%	/	/	2.7%	/	/
CCOC(=O)c1c(N)sc(C(=O)OCCOC)c1C	9.47µM*	79.4µM*	5.2%	?	1.0%	-23.3%
Cc1cccc(NC(=O)CSc2nc(=O)n(Cc3cccnc3)c3c2CCC3)c1C	/	5.9%	/	-7.5%	/	-0.3%
c1ccc(OCc2nnc3sc(C4COc5ccccc5O4)nn23)cc1 (stereo not drawn)	23.8µM*	70.8µM*	-0.1%	-10.2%	6.9%	-23.1%
Cc1ccnc2nc(C(=O)Nc3nc4ccccc4s3)nn12	-12.3%	-26.2%	-0.3%	1.8%	-5.3%	4.4%
Cn1cccc1C(=O)N1CCC2(CC1)CN(C(c1ccccc1)c1ccccc1)C2	/	-6.3%	/	/	/	-19.8%
CC(=O)Nc1cccc(CCc2nc3ccccc3[nH]2)c1	?	70.8µM*	-1.0%	?	-6.8%	-8.3%
CC1=C(C(=O)OCC(C)C)C(c2ccc(Br)s2)NC(=O)N1 (stereo not drawn)	0.3%	-16.9%	-0.7%	0.0%	0.2%	-0.1%
COc1ccc(SCC(CC(C)C)N2CCN(CCc3ccccc3)CCC2=O)cc1 (stereo not drawn)	/	-0.2%	/	/	/	/
Cc1nc(CN2CCC(c3ccccc3)CC2)cc(=O)[nH]1	21.2µM*	?	2.7%	-0.6%	5.6%	21.8%
CC(=O)c1ccc(OCC(O)CN2CCN(Cc3ccc4c(c3)OCO4)CC2)cc1 (stereo not drawn)	26.7µM*	?	0.4%	2.4%	-1.8%	?
CC(C)C1C(=O)NC(=S)N1S(=O)(=O)c1ccc(C(C)(C)C)cc1 (stereo not drawn)	23.8µM*	-18.4%	12.4%	4.3%	0.0%	-1.6%
SMILES	PLK1 PBD block	VDR inh	Mito fusion act	GLS inh	PKM2 activator	GCN5L2 inh
CCOC(=O)c1sc(=S)n(-c2ccccc2)c1NC(C)=O	?	?	-4.4%	0.1%	2.8%	-0.9%
CNc1nc(C)cc(C)c1S(=O)(=O)c1ccc(Cl)cc1	-8.2%	4.6%	1.0%	-7.3%	3.4%	1.2%
Cc1ccc(NC(=S)NCc2ccc3c(c2)cc(C)n3C)c(C)c1	18.9µM*	?	4.5%	28.2%	4.9%	-7.9%
CCCN1CCN(CCCNC(=O)c2ccc3c(c2)sc2nc(-c4ccc(OC)cc4)cn23)CC1	/	3.5%	/	-0.4%	/	-6.2%
CC(C)(C)[C@@H]1CCC(=O)N(CC[C@H](Sc2ccccc2)c2ccccc2)CC1	-14.2%	-12.4%	0.2%	1.4%	0.6%	-5.4%
COc1ccc(C(=S)N2CCNCC2)cc1	-1.6%	-1.5%	-7.8%	6.3%	5.3%	3.6%
CC(=O)Nc1ccc(SC[C@H](Cc2ccccc2)N2CCN(CCc3ccccc3)CCC2=O)cc1	11.9µM*	?	-7.9%	0.8%	0.1%	-3.6%
O=C1/C(=C/c2ccccc2)CCc2ccc(Cl)nc21	-12.0%	50.1µM*	/	-3.3%	/	/
O=C(O)c1ccc(CNC(=O)C2CCN(S(=O)(=O)c3cccs3)CC2)cc1	1.0%	/	/	-7.9%	/	/
O=C(O)C1Nc2c(O)cc(Cl)c([N+](=O)[O-])c2C2C=CCC12 (stereo not drawn)	2.99µM*	-20.5%	-6.5%	3.16µM*	?	3.16µM*
Cc1cc(S(=O)(=O)c2ccc(Cl)cc2)nc(S(=O)(=O)c2ccc(Cl)cc2)c1C#N	2.67µM*	/	/	6.1%	/	/
CC(C)[C@@H](CC(=O)N[C@@H]1CCCC[C@H]1C(=O)N[C@H](CC(=O)N[C@@H](CCC(=O)O)CC(=O)O)Cc1c[nH]c2ccccc12)NC(=O)C[C@H](Cc1ccccc1)NC(=O)[C@@H]1CCCC[C@H]1N	/	0.2%	/	/	/	/
CN1CCN(CCCNC(=O)c2cnn(-c3ccc(F)cc3)c2-n2cccc2)CC1	/	-10.0%	/	-6.1%	/	-1.0%
O=C(NC1CC1)c1ccc(NC(=O)C2CCC2)cc1	18.9µM*	79.4µM*	/	4.7%	/	/
O=C1/C(=C\c2ccc(O)c(O)c2)SC(=S)N1Cc1ccccc1	15.6%	-2.5%	12.6µM*	27.8%	/	-25.0%
O=c1c(-c2cccs2)nc2cnc(N3CCOCC3)nc2n1-c1ccccc1	/	-18.1%	/	/	/	-14.0%
